What all share (parameters): scale not given: direction of the effect not stated beside the values
Experiment [1] concerns the target Protein translocase subunit SecA (Escherichia coli (strain K12)) (UniProt P10408). In words: Assay to Identify E. coli SecA ATPase Inhibitors. The experiment is classed as functional. To be noted: 30 µM.
Experiment [2] deals with T1, Ubiquitin-activating enzyme e1, putative (Leishmania donovani (strain BPK282A1)) (UniProt E9BSI1).
T1 sequence (whole entry): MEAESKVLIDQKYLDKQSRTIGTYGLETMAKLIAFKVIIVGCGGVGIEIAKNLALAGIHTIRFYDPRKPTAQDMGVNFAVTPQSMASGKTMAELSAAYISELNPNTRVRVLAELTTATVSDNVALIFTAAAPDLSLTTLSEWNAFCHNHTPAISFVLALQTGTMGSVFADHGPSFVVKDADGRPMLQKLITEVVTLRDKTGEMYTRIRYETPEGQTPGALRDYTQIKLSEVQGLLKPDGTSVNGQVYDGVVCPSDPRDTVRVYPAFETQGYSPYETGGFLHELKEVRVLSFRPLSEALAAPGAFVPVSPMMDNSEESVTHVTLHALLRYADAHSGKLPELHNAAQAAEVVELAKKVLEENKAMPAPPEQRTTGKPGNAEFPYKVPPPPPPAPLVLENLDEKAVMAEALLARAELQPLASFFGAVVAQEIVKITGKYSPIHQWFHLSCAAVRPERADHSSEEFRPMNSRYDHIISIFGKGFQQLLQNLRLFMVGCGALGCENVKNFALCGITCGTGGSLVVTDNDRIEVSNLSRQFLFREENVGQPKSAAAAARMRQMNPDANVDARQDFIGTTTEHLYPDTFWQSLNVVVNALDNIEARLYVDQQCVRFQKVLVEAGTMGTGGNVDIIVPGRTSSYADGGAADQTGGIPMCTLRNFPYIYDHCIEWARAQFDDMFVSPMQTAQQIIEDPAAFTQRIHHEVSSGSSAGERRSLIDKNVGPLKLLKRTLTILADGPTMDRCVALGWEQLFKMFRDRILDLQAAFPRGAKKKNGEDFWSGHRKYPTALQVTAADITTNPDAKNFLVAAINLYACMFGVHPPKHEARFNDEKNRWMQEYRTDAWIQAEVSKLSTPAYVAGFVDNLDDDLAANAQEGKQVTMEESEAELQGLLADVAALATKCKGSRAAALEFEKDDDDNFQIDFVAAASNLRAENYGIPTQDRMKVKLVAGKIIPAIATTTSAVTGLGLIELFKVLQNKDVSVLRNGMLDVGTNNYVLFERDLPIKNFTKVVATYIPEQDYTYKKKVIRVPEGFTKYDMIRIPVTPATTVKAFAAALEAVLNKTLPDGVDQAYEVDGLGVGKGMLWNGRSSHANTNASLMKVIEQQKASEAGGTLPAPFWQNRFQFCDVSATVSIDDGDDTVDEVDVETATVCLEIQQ
The experiment is described as follows: Leishmania donovani Ubiquitin Activating Enzyme (LdE1). It is filed as functional. The note with it: 30 µM.

The target of experiment [3] is Sialic acid-binding Ig-like lectin 9 (Homo sapiens) (UniProt Q9Y336). In words: Hs-Siglec9 ALPHAscreen SOP 20170721. To be noted: 10 µM. A general note: In Alpha technology, singlet oxygen from a donor bead excites a nearby acceptor bead.
The test system of the next experiment is Trypanosoma cruzi. In words: Trypanosoma cruzi phosphomannomutase and mannose-1-phosphate guanylyltransferase assay. To be noted: 10 µM. It is filed as functional.
For experiment [4], the target named is T2, Arginase-2, mitochondrial (Homo sapiens) (UniProt P78540).
T2 sequence (whole entry): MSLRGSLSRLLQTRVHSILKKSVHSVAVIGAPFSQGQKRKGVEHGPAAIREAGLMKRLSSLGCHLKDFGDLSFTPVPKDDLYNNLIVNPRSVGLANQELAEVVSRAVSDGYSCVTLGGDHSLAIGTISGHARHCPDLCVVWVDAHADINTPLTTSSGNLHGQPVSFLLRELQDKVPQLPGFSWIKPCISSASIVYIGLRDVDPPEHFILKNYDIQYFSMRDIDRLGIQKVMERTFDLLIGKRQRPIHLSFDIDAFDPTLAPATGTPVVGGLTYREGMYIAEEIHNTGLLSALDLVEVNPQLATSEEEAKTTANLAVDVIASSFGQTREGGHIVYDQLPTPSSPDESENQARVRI
In words: in vitro enzyme assay to detect the production of urea directly proportional to the activity of Arginase II. Note: in the data most compounds retested in dose-response had high values. The note with it: 33.3 µM. It is filed as functional.

Experiment [5] concerns the target T3, Proteasome subunit beta (Trypanosoma cruzi) (UniProt O96673).
T3 sequence (whole entry): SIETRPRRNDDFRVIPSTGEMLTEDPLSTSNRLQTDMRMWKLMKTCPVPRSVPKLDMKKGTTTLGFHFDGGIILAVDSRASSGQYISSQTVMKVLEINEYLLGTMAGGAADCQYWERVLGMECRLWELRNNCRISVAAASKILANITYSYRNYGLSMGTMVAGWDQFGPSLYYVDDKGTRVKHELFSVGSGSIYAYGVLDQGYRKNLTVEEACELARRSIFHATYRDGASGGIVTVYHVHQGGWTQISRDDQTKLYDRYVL
The experiment is described as follows: Trypanosoma cruzi proteasome chymotrypsin-like activity (TcProtChymo) assay. Note: in the data most compounds retested in dose-response had high values. It is filed as functional. To be noted: 9.37 µM.

The species entered for a further experiment is Homo sapiens. The experiment is described as follows: To identify inhibition of the IFN signalling (Jak-Stat) pathway via expression of an eGFP reporter gene under the control of an IFN-stimulated response element (ISRE) containing MxA promoter. The experiment is classed as functional. To be noted: 30 µM. A general note: A reporter such as luciferase makes a cellular process visible.

In experiment [6] the target is T4, Tyrosyl-tRNA synthetase, putative (Trypanosoma cruzi (strain CL Brener)) (UniProt Q4DSP6).
T4 sequence (whole entry): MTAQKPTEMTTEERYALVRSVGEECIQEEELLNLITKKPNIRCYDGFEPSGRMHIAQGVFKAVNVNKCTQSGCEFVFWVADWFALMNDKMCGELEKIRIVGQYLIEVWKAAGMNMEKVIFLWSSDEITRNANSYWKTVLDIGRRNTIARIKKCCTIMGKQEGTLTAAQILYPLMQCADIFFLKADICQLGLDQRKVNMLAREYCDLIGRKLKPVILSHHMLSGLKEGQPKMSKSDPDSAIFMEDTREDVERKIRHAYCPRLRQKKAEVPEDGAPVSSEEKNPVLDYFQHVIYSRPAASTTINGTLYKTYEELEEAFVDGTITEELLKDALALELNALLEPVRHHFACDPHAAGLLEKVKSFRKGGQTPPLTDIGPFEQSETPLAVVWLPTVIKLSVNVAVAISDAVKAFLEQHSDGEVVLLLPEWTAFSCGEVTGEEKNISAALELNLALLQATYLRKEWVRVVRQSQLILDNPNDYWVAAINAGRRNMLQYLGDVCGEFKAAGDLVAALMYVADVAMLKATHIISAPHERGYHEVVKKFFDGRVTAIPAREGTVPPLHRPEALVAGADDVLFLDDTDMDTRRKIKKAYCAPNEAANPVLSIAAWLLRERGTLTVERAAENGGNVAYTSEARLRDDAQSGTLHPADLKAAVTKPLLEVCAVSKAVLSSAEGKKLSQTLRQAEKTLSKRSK
The experiment is described as follows: Trypanosoma cruzi tyrosyl tRNA synthetase (TcYRS) _High Tyrosine SOP. Note: in the data most compounds retested in dose-response had high values. The experiment is classed as functional. To be noted: 30 µM.

Experiment [7] has as its target T4, Tyrosyl-tRNA synthetase, putative (Trypanosoma cruzi (strain CL Brener)). In words: Trypanosoma cruzi tyrosyl tRNA synthetase (TcYRS) SOP. It is filed as functional. The note with it: 30 µM.
Experiment [8] addresses Chromo domain-containing protein 1 (Saccharomyces cerevisiae (strain ATCC 204508 / S288c) (Baker's yeast)) (UniProt P32657). The experiment is described as follows: ScCHD-1 Enzyme Inhibition Assay. Note: in the data most compounds retested in dose-response had high values. The experiment is classed as functional. The note with it: 30 µM.

For part of these data: Measured potencies and affinities stand elsewhere.

Sequence of Protein translocase subunit SecA (Escherichia coli (strain K12)) (P10408 whole entry): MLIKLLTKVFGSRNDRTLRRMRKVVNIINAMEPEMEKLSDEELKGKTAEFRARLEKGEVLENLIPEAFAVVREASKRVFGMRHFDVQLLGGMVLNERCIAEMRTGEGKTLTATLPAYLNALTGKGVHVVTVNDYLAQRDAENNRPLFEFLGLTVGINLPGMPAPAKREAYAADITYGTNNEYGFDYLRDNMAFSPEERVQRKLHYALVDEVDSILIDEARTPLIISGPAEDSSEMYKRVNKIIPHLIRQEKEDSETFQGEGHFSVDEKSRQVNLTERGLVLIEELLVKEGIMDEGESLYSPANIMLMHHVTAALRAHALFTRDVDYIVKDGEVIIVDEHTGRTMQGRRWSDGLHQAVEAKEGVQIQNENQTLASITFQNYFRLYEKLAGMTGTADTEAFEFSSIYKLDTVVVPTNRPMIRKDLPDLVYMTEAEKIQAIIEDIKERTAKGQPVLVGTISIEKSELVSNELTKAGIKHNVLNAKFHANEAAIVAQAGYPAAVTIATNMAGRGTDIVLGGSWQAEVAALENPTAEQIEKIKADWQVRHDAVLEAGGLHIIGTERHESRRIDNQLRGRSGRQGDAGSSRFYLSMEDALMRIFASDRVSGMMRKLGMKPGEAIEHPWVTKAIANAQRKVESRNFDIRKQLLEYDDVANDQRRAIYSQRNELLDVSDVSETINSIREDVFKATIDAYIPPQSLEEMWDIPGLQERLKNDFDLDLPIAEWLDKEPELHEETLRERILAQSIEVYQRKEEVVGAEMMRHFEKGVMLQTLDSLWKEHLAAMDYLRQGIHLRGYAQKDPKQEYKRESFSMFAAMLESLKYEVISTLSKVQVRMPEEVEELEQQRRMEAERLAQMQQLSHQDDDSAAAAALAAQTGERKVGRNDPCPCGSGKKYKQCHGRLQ
Sequence of Sialic acid-binding Ig-like lectin 9 (Homo sapiens) (Q9Y336 whole entry): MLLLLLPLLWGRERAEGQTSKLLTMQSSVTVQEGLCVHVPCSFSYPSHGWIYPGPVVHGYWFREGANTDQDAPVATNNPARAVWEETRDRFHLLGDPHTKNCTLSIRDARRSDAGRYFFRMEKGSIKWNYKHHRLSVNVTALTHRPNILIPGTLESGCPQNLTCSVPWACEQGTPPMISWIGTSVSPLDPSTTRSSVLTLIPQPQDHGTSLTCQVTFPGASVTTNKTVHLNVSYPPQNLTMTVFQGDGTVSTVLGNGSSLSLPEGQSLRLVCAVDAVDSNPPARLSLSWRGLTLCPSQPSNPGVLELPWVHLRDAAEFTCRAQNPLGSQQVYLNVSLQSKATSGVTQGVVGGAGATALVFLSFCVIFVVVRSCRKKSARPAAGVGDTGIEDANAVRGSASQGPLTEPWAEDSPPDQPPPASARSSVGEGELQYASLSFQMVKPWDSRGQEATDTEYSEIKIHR
Sequence of Chromo domain-containing protein 1 (Saccharomyces cerevisiae (strain ATCC 204508 / S288c) (Baker's yeast)) (P32657 whole entry, the tested form may be a part): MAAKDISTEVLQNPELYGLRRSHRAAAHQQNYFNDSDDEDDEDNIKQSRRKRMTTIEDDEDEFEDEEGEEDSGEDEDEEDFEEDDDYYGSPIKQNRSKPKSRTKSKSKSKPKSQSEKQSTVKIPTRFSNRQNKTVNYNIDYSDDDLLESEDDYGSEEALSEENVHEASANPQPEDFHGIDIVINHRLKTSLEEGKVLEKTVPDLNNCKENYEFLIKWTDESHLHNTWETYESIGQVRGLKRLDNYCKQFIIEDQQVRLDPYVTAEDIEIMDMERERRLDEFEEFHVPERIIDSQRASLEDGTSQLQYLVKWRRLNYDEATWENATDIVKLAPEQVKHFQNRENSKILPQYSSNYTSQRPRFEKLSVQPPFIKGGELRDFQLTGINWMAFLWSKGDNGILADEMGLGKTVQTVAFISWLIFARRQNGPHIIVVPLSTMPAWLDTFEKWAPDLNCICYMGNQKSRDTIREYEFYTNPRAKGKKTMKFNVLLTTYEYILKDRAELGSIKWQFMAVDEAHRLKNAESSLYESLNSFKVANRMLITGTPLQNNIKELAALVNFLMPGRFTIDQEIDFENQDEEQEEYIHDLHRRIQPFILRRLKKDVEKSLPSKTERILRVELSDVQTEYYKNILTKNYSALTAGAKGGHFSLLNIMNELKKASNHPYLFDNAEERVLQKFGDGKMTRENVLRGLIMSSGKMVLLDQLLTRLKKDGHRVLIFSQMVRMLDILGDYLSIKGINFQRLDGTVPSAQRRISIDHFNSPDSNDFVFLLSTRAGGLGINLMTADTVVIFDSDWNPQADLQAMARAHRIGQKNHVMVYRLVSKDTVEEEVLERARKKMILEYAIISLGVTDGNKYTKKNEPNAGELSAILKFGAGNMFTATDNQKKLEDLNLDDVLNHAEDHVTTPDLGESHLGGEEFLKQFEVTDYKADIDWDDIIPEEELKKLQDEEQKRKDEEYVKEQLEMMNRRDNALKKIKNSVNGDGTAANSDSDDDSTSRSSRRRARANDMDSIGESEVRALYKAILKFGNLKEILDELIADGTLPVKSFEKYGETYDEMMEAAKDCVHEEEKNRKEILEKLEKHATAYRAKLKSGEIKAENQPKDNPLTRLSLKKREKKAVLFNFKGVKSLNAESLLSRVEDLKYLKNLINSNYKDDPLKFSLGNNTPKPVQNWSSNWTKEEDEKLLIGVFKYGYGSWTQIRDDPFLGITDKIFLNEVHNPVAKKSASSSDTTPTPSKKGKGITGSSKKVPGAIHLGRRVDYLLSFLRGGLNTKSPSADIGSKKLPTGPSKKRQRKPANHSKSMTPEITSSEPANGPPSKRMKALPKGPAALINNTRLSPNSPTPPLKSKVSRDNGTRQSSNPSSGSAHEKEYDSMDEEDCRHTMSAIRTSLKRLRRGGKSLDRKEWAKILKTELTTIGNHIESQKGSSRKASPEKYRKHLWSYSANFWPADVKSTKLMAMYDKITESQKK

For `O=C1NCc2ccc(NC(=O)C3CCCN3c3nccs3)cc21` (stereo not given), the Percent Effect in experiment [1] was 0.371%; in experiment [2], -7.69%; in experiment [3], 12.8%; in the experiment with Trypanosoma cruzi, 0.0939%; in experiment [4] it was -1.23%; in [5], 1.96%. The Percent Effect in the experiment listed under Homo sapiens is -7.22%; in experiment [6] it was -0.478%; in experiment [7], -6.02%; in experiment [8] it was 105%.
In the case of `Cc1nc(C)n(CC2CN(CCOc3ccccc3F)CCO2)n1` (stereo not given), the Percent Effect in [1] is -2.06%; in experiment [2], 5.33%; in experiment [3] it was -0.849%; in the experiment with Trypanosoma cruzi, 0.803%; in experiment [4], -2.66%; in experiment [5] it was -2.97%. Also, the Percent Effect in the experiment filed under Homo sapiens is 9.21%; in experiment [6], -1.58%; in experiment [7], 0%; in [8], -2.97%.
For the compound `Cc1ccc([C@@H]2CN(C(=O)c3cccnn3)C[C@H]2NC(=O)C2CC2)cc1`, the Percent Effect was -10.6% in experiment [1]; 5.41% in experiment [2]; 16.9% in experiment [3]; 4.17% with Trypanosoma cruzi; 4.54% in experiment [4]; 13.2% in experiment [5]. Moreover, the Percent Effect in the experiment listed under Homo sapiens was 3.04%; in [6], 5.85%; in [7], 19.5%; in [8], -1.62%.
As to `O=C(CSC1CCc2ccccc2NC1=O)NCCO` (stereo not given), the Percent Effect is -0.348% in experiment [1]; 13.5% in [2]; 0.884% in [3]; 1.84% in the experiment on Trypanosoma cruzi; -3.15% in experiment [4]; 15.6% in [5]. Further, the Percent Effect was 25.1% in the experiment filed under Homo sapiens, 5.85% in experiment [6], 14.6% in [7] and -1.22% in [8].
Turning to `CCn1ccnc1CNCC1CCN(CC(O)c2ccccc2)CC1` (stereo not given), the Percent Effect is -3.91% in [1]; -5.13% in [2]; -9.4% in [3]; 5.92% with Trypanosoma cruzi; 11.9% in [4]; -2.13% in experiment [5]. For the same compound, the Percent Effect in the experiment listed under Homo sapiens is 4.15%; in experiment [6], 3.35%; in [7] it was 6.02%; in experiment [8], -1.13%.
With `Cc1cc(C(=O)NCc2ccc(N3CCCC(C(N)=O)C3)cc2)[nH]n1` (stereo not given), the Percent Effect in experiment [1] is -7.13%; in experiment [2], 10.7%; in [3] it was -2.98%; with Trypanosoma cruzi, -3.21%; in [4] it was -0.887%; in experiment [5] it was 16.2%. Also, the Percent Effect in the experiment listed under Homo sapiens is 14.9%; in [6], 0.526%; in experiment [7] it was 5.13%; in [8] it was -7.84%.
Take `CCc1nc(CNCC2CCCN2c2cc(NC)ncn2)cs1` (stereo not given): the Percent Effect in [1] was -1.05%; in [2], 0%; in experiment [3], 1.02%; in the experiment on Trypanosoma cruzi, 9.48%; in [4], 1.64%; in experiment [5] it was 6.91%. For the same compound, the Percent Effect was -11.3% in the experiment listed under Homo sapiens, 3.35% in [6], 6.02% in [7] and -3.49% in experiment [8].
With `CCOC(=O)CN1CCC2(CC1)CC(=O)c1ccc(OC)cc1O2`, the Percent Effect in experiment [1] was -2.51%; in experiment [2], 27.3%; in [3] it was 8.34%; in the experiment with Trypanosoma cruzi, 4.13%; in experiment [4], -4.11%; in experiment [5], 19.1%. Moreover, the Percent Effect in the experiment listed under Homo sapiens was 7.83%; in experiment [6] it was 1.93%; in [7], 15%; in experiment [8] it was -11%.
With `CC(C(=O)N1CCCC1)N1CCC(c2nccn2CC2CCC2)CC1` (stereo not given), the Percent Effect in experiment [1] is -7.94%; in [2], 0%; in experiment [3], -0.943%; with Trypanosoma cruzi, -1.07%; in experiment [4] it was 0.35%; in [5], 1.71%. Moreover, the Percent Effect in the experiment filed under Homo sapiens was found to be 1.41%; in experiment [6], 9.04%; in experiment [7], 12.2%; in experiment [8], 2.51%.
With `COCC(=O)N1CCC(c2cc(C(F)(F)F)n3ccnc3n2)CC1`, the Percent Effect was -4.74% in experiment [1]; 17.3% in experiment [2]; 7.36% in experiment [3]; 3.75% in the experiment on Trypanosoma cruzi; 0.885% in [4]; 9.85% in experiment [5]. The Percent Effect in the experiment listed under Homo sapiens was 5.45%; in experiment [6], 3.17%; in [7], 15%; in [8], -24.5%.
Regarding `O=C(Cc1c[nH]c2ccccc12)N1CCC(Nc2cccnn2)CC1`, the Percent Effect in experiment [1] was -6.75%; in experiment [2], 15.6%; in experiment [3] it was 5.29%; in the experiment with Trypanosoma cruzi it was -4.1%; in experiment [4], 3.07%; in [5], 5.96%. Moreover, the Percent Effect in the experiment listed under Homo sapiens is 5.15%; in experiment [6], 7.84%; in experiment [7] it was 16.5%; in [8] it was -5.46%.
For the compound `O=C(Cc1ccccc1Cl)N1CCCC(n2cncn2)C1` (stereo not given), the Percent Effect in experiment [1] was -7.8%; in [2] it was 5.13%; in experiment [3], 0.737%; with Trypanosoma cruzi, -2.91%; in experiment [4] it was 4.51%; in [5] it was -2.65%. Further, the Percent Effect in the experiment filed under Homo sapiens is 22.2%; in experiment [6], 2.39%; in experiment [7], 8.43%; in experiment [8], 1.66%.

(Values after ChEMBL document CHEMBL3988442, “University of Dundee, Small-Polar-MMV Screening Library” (2021).)
